Consider 35 compounds from PubChem BioAssay.

For this test, the target named is Follistatin (Homo sapiens) (UniProt P19883). Put plainly: follistatin binders on small-molecule microarrays, primary screen, biochemical, small-molecule microarray, 635/667 nm fluorescence (AID 1132). The settings on record: FST binding, 635 nm fluorescence, higher = more signal.
Sequence of Follistatin (Homo sapiens) (P19883 whole entry, looked up): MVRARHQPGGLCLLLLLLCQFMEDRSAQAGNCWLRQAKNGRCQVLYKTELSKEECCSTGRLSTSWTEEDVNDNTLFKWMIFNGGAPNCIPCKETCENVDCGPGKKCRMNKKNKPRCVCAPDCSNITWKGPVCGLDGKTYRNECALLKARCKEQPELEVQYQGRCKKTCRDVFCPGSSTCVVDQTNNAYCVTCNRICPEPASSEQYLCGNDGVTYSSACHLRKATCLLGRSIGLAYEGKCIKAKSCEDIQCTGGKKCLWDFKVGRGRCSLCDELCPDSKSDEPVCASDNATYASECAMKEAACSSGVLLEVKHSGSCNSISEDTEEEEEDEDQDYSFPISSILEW
`COc1ccc([Si](C)(C)[C@@H]2[C@@H](CCO)O[C@]3(C(=O)N(Cc4cccc(N5CCOC5=O)c4)c4ccccc43)[C@H]2C)cc1` gave a composite z-score of 1.

`COCCOC(=O)N1C(=O)[C@@]2(c3ccccc31)[C@H](C(N)=O)[C@H]1C(=O)O[C@H](c3ccccc3)[C@H](c3ccccc3)N1[C@@H]2c1ccc(O)cc1`: the composite z-score came to 0.412.

Take `O=C1C[C@@](C(=O)NCc2ccccc2)(c2ccc([N+](=O)[O-])cc2)[C@@H](c2ccc(CO)cc2)N1CC12CC3CC(CC(C3)C1)C2`: the composite z-score came to 1.33.

Compound `COCC(=C=CC[C@H](O)c1cccc(OCCO)c1)CCO` showed a composite z-score of 1.32.

`COCCCNC(=O)[C@@]1(Cc2ccccc2CN=[N+]=[N-])N=C(c2ccc(OCCCO)cc2)O[C@H]1c1ccccc1CN=[N+]=[N-]` registered a composite z-score of 0.63.

As for `COC(=O)[C@]1(Cc2ccccc2)N=C(c2ccc(OCCCO)cc2)O[C@@H]1c1ccccc1N=[N+]=[N-]`, the composite z-score came to 1.36.

As for `COC(=O)[C@@]1(Cc2ccc(F)cc2)[C@H]2c3cc(C(=O)N(C)C)n(Cc4ccc(C)o4)c3C[C@H]2CN1C(=O)c1ccccc1`, the composite z-score is -1.96.

The compound `CC(C)=CCCC(C)=CC(O)C1C=CC2C(=O)N(c3ccccc3)C(=O)C2N1Nc1ccc(C(C)C)cc1` (stereo not given) showed a composite z-score of 1.12.

With `COc1ccccc1CN1C(=O)c2ccccc2[C@@H](C(=O)NCc2ccccc2)[C@@H]1c1ccc(CO)cc1`, the composite z-score is 0.211.

On to `CC#CC(=O)Oc1ccc(Br)cc1C=CC(=O)OCC`, for which the composite z-score amounted to 0.233.

`O=C(NC1CC1)[C@@H]1c2ccccc2C(=O)N(C2Cc3ccccc3C2)[C@H]1c1ccc(CO)cc1`: the composite z-score stood at 1.29.

In the case of `COCCCNC(=O)[C@@H]1c2ccccc2C(=O)N(Cc2ccccc2OC)[C@H]1c1ccc(CO)cc1`, the composite z-score amounted to 0.832.

`O=C(O)[C@H](Cc1ccccc1)n1cc(-c2ccccc2)nn1` had a composite z-score of 0.571.

Compound `C=CC[C@]1(C(=O)NCc2ccccc2)N=C(c2ccc(OCCCO)cc2)O[C@H]1c1ccccc1CN=[N+]=[N-]` showed a composite z-score of 1.31.

As for `CN1C(=O)C2C=CC(C(O)c3ccc(F)cc3)N(N(c3ccccc3)c3ccccc3)C2C1=O` (stereo not given), the composite z-score was 0.605.

Consider `C=CCC(OC(C)=O)[C@@H]1[C@@H](N(Cc2ccc(-c3cccc(C(F)(F)F)c3)o2)C(=O)Cc2ccc(OC)cc2)c2cc(OCCCO)ccc2N1C(=O)c1ccc2ccccc2c1` (stereo not given in full), for which the composite z-score was found to be 0.776.

`CN(C)CCCCCCNC(=O)[C@@H]1C[C@@H]2C(=O)N[C@@H](CCCC[N+](C)(C)C)C(=O)N2[C@@H]1c1ccc(O)cc1` registered a composite z-score of 0.82.

For the compound `CC(C)CNC(=O)[C@@]1(Cc2ccccc2I)c2ccccc2C(=O)N(Cc2ccccc2C(F)(F)F)[C@H]1c1ccc(CO)cc1`, the composite z-score is -0.239.

In the case of `C=CC[C@]1(C(N)=O)N=C(c2ccc(OCCCO)cc2)O[C@H]1c1ccccc1`, the composite z-score was found to be 0.482.

As to `COCCCNC(=O)[C@@]1(Sc2ccc(C)cc2)CC(=O)N(Cc2ccccc2Cl)[C@@H]1c1ccc(CO)cc1`, the composite z-score amounted to 1.35.

In turn, `CCCC=C(CCC)[C@@H](NC(=O)OCC(C)C)c1ccccc1` showed a composite z-score of 0.978.

The compound `OCC1C=C(/C=C/c2ccccc2)CN1Cc1ccccc1Br` (stereo not given) returned a composite z-score of 1.29.

As to `CN1C(=O)C2C=CC(C(O)C=Cc3ccc([N+](=O)[O-])cc3)N(Nc3ccccc3)C2C1=O` (stereo not given), the composite z-score stood at 1.1.

As for `COC(=O)[C@@]1(Cc2ccccc2)[C@H]2c3cc(C(=O)N4CCCC4)n(Cc4ccc(O)c(OC)c4)c3C[C@H]2CN1C(=O)c1ccccc1`, the composite z-score worked out at 0.284.

For the compound `CN(C)CCCCCCNC(=O)[C@@H]1C[C@@H]2C(=O)N3CCC[C@H]3C(=O)N2[C@@H]1c1ccc(O)cc1`, the composite z-score worked out at 1.47.

On to `C[N+](C)(C)CCCC[C@@H]1NC(=O)[C@H]2C[C@@H](C(=O)NCCCCCCNC(=O)CS)[C@@H](c3ccc(O)cc3)N2C1=O`, for which the composite z-score was 1.36.

In the case of `COC(=O)C(CC#Cc1ccc2c(c1)[C@]1(C(=O)N2)[C@H](c2ccccc2OCCO)N2[C@H](c3ccccc3)[C@H](c3ccccc3)OC(=O)[C@H]2[C@@H]1C(=O)O)C(=O)OC`, the composite z-score worked out at 0.206.

In turn, `NCCCCCNC(=O)[C@H]1C[C@H]2C(=O)N3CCC[C@H]3C(=O)N2[C@H]1c1ccc(O)cc1` yielded a composite z-score of 1.34.

Consider `C=CCC(OC(C)=O)[C@@H]1[C@@H](N(Cc2ccc(-c3ccccc3)cc2)C(=O)Cc2ccc(F)cc2)c2cc(OCCCO)ccc2N1C(=O)c1ccc2ccccc2c1` (stereo not given in full), for which the composite z-score is 0.296.

Compound `CCOc1ccc(N2C(=O)CSC2c2cccc([N+](=O)[O-])c2)cc1` (stereo not given) yielded a composite z-score of 0.0936.

`C=C(CCCC)/C(=C/C[C@H](OC(C)=O)c1ccccc1OCCO)c1cnc2ccccc2c1` registered a composite z-score of 0.891.

Consider `C=CC[C@]1(C(N)=O)COC(c2ccc(OCCCO)cc2)=N1`, for which the composite z-score was 0.786.

`COCCOC(=O)N1C(=O)[C@@]2(c3cc(C#CC4=CCCCC4)ccc31)[C@H](C(N)=O)[C@H]1C(=O)O[C@H](c3ccccc3)[C@H](c3ccccc3)N1[C@@H]2c1ccc(O)cc1` came in with a composite z-score of 0.886.

Turning to `O=C1O[C@@H](c2ccccc2)[C@@H](c2ccccc2)N2[C@@H](c3ccc(OCCO)cc3)[C@]3(C(=O)Nc4ccc(C#CC5=CCCCC5)cc43)[C@@H](C(=O)N3CCCCCCC3)[C@H]12`, the composite z-score is 1.39.

`COc1ccc([Si](C)(C)[C@@H]2[C@@H](CCn3cc([C@H](O)c4ccccc4)nn3)O[C@]3(C(=O)N(Cc4cccc(N5CCC5=O)c4)c4ccccc43)[C@H]2C)cc1` had a composite z-score of 1.15.
